# Results reported in PubChem BioAssay (Tox21).
# Inconclusive results are not listed. Where a call stands in place of a potency, no number is given. Calls of active or inactive are those of the source. Unless noted, calls follow the shape of the full dose curve.
# Columns and labels:
# [1] = qHTS assay to identify small molecule agonists of the estrogen receptor beta (ER-beta) signaling pathway - cell viability counter screen (AID 1259380; active = well fitted curve in the direction sought with a large enough effect in the repeat runs; an effect the other way counts as inactive or inconclusive; also: nearly all actives have a fitted effect of over 30% in size; also: potency is read from the fitted curve at half-maximal effect); details: ER-beta-bla HEK293T viability, CellTiter-Glo luminescence, 16 h; series mostly up to 92.4 µM
# Summary of the method: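 Cells used were ER-beta-UAS-bla HEK293T in medium with 2% charcoal-stripped FBS. They were treated for 16 hr at 37C. Viability came from CellTiter-Glo luminescence.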
# [2] = qHTS assay to identify small molecule antagonists of the estrogen receptor beta (ER-beta) signaling pathway - cell viability counter screen (AID 1259382; active = well fitted curve in the direction sought with a large enough effect in the repeat runs; an effect the other way counts as inactive or inconclusive; also: nearly all actives have a fitted effect of over 55% in size; also: potency is read from the fitted curve at half-maximal effect); details: ER-beta-UAS-bla HEK293T viability, CellTiter-Glo luminescence, 16 h; series mostly up to 92.4 µM
# Summary of the method: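 Agonist-stimulated (1nM E2) ER-beta-UAS-bla HEK293T cells are incubated with library compounds for 16 hr at 37C. Cell viability is then assessed in the reporter-assay wells by adding CellTiter-Glo and reading luminescence after 30 min.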
# [3] = biological target: Estrogen receptor (Homo sapiens) (UniProt P03372); assay: qHTS assay to identify small molecule agonists of the estrogen receptor alpha (ER-alpha) signaling pathway in the presence of an antagonist (AID 1259383); details: VM7Luc4E2 cells, ERE-luciferase, +ICI-182,780, 22 h; series mostly up to 92.4 µM; also: nearly all actives have a fitted effect of over 15% in size; also: potency is read from the fitted curve at half-maximal effect
# Estrogen receptor (Homo sapiens), sequence (P03372 whole entry, looked up): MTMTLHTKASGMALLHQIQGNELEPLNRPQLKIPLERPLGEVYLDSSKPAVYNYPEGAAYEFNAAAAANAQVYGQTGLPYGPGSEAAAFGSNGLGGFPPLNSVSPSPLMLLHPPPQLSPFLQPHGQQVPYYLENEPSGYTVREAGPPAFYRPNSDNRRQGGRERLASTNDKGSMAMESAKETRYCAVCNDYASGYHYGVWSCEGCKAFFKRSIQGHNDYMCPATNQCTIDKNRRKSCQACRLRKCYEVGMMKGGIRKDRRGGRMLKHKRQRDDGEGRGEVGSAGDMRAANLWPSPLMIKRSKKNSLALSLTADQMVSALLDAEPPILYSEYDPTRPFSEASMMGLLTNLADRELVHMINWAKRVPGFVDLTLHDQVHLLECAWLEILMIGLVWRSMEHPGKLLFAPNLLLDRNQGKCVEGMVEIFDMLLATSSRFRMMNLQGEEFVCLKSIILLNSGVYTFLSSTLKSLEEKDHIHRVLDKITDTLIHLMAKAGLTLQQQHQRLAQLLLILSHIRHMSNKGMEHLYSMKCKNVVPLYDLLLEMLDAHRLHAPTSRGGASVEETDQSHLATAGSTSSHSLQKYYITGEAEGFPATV
# Summary of the method: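 Using VM7Luc4E2 cells seeded 24hr before treatment, antagonist ICI-182,780 (10.0nM final) was added, followed by compounds at 15 concentrations. Plates incubated 22hr; ONE-Glo luminescence quantified reporter activity.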
# [4] = qHTS assay to identify small molecule agonists of the estrogen receptor alpha (ER-alpha) signaling pathway in the presence of an antagonist - cell viability counter screen (AID 1259386; active = well fitted curve in the direction sought with a large enough effect in the repeat runs; an effect the other way counts as inactive or inconclusive;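 also: cells exposed to compounds for 22 h at 37 °C before the viability read; nearly all actives have a fitted effect of over 30% in size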; also: potency is read from the fitted curve at half-maximal effect); details: VM7Luc4E2 viability, CellTiter-Fluor fluorescence, 22 h; series mostly up to 92.4 µM
# Summary of the method: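 ICI-182,780 at 10.0nM final accompanies the compound titration (15 concentrations, 22hr, 37C) on VM7Luc4E2 cells. The CellTiter-Fluor fluorescence readout runs in the same wells as the luciferase assay.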
# [5] = biological target: Progesterone receptor (Homo sapiens) (UniProt P06401); assay: qHTS assay to identify small molecule agonists of the progesterone receptor (PR) signaling pathway (AID 1346784); details: PR-UAS-bla HEK293T, beta-lactamase FRET ratio, 16 h; series mostly up to 92.4 µM; also: nearly all actives have a fitted effect of over 30% in size
# Progesterone receptor (Homo sapiens), sequence (P06401 whole entry, looked up): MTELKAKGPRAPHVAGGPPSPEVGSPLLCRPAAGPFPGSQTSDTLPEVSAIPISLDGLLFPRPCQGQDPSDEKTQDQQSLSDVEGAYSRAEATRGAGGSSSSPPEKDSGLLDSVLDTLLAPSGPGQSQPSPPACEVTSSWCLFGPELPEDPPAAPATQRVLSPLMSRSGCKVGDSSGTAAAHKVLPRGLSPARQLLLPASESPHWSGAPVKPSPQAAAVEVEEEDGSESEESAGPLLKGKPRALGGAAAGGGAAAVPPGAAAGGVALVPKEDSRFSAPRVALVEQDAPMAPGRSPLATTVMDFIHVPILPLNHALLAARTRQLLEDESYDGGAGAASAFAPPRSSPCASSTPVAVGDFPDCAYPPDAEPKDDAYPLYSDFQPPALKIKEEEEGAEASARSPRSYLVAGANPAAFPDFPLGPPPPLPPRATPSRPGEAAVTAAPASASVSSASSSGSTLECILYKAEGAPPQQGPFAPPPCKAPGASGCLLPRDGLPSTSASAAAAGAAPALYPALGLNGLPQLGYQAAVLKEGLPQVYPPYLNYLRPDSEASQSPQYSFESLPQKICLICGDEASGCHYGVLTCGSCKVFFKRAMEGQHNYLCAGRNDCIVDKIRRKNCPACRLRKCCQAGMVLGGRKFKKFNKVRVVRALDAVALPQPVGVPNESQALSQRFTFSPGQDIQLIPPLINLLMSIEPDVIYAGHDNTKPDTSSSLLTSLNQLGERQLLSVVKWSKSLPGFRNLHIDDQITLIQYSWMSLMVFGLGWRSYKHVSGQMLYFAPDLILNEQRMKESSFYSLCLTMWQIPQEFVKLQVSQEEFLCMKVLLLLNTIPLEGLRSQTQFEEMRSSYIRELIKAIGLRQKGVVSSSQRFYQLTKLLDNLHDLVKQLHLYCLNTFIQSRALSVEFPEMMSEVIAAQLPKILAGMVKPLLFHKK
# Summary of the method: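 HEK 293T PR-UAS-bla reporter cells, 2% charcoal-stripped FBS; 6 hr settle at 37C/5% CO2, compound (DMSO) 16 hr, LiveBLAzer B/G FRET substrate 2 hr RT, fluorescence intensity read.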
# [6] = biological target: Progesterone receptor (Homo sapiens) (UniProt P06401); assay: qHTS assay to identify small molecule antagonists of the progesterone receptor (PR) signaling pathway (AID 1346795; active = well fitted inhibition curve with a large enough effect in the signal ratio in the repeat runs, not every such curve was filed as active; the % refers to the signal ratio; also: potency is read from the fitted curve at half-maximal effect); details: PR-UAS-bla HEK293T, beta-lactamase FRET ratio, 16 h; series mostly up to 92.4 µM
# Summary of the method: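 Beta-lactamase reporter, HEK293T PR-UAS-bla line; 2% charcoal-stripped FBS; 6 hr pre-incubation, 37C/5% CO2. Compound + R5020 1 nM final, 16 hr. LiveBLAzer B/G FRET substrate, 2 hr RT; fluorescence intensity read.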
# [7] = qHTS assay to identify small molecule antagonists of the progesterone receptor (PR) signaling pathway - cell viability counter screen (AID 1346798; active = well fitted curve in the direction sought with a large enough effect in the repeat runs; an effect the other way counts as inactive or inconclusive; also: nearly all actives have a fitted effect of over 50% in size; also: potency is read from the fitted curve at half-maximal effect); details: PR-UAS-bla HEK293T viability, CellTiter-Glo luminescence, 16 h; series mostly up to 92.4 µM
# Summary of the method: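 Luminescence readout (CellTiter-Glo, 30 min, RT) of viability in PR-UAS-bla HEK293T cells exposed to compound and R5020 agonist for 16 hr at 37C, 5% CO2; run in the same wells as the beta-lactamase reporter read.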
# [8] = qHTS assay to identify small molecule agonists or antagonists of the thyroid stimulating hormone receptor (TSHR) signaling pathway - wild type cell line counter screen (AID 1259384); details: HEK293 wild type, cAMP HTRF counter-screen; series mostly up to 92.4 µM
# Summary of the method: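 Wild-type Hek293 cells, 800/well, 18 h at 37C, then compound with Ro20-1724 for 30 min RT. cAMP by HTRF (cAMP-d2/anti-cAMP cryptate), 1 h RT, fluorescence read. 15 concentrations, triplicates.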
# [9] = biological target: Thyrotropin receptor (Homo sapiens) (UniProt P16473); assay: qHTS assay to identify small molecule antagonists of the thyroid stimulating hormone receptor (TSHR) signaling pathway (AID 1259385); details: TSHR-HEK293 cAMP HTRF, TSH-stimulated antagonist mode; series mostly up to 92.4 µM; also: nearly all actives have a fitted effect of over 20% in size; also: potency is read from the fitted curve at half-maximal effect
# Thyrotropin receptor (Homo sapiens), sequence (P16473 whole entry, looked up): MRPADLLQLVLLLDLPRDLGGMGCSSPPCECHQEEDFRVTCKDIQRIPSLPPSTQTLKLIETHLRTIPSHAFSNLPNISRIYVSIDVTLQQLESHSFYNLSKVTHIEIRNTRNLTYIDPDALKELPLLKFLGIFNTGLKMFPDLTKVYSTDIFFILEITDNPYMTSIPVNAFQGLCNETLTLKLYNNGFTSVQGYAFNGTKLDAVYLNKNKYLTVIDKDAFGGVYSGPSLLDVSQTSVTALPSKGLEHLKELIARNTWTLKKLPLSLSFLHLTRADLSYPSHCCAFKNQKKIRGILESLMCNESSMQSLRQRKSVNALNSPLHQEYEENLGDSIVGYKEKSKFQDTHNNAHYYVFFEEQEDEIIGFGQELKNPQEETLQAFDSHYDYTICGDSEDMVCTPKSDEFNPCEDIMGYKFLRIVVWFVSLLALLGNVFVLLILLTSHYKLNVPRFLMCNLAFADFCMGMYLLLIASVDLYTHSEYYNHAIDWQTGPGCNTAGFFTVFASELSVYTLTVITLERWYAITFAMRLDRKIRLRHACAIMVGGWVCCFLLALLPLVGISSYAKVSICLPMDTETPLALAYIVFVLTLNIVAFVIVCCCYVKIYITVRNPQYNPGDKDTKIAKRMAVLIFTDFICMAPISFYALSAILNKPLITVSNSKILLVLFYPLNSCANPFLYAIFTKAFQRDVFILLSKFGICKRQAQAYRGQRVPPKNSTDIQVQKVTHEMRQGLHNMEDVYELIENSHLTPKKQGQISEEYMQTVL
# Summary of the method: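 TSHR-HEK293 cells (800/well) plated 18 h, then compounds with Ro20-1724 and TSH at 1.5 ng/mL final, 30 min at room temperature. cAMP quantified by HTRF (cAMP-d2/anti-cAMP-cryptate, 1 h); 15 concentrations in triplicate.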
# [10] = biological target: Androgen receptor (Homo sapiens) (UniProt P10275); assay: qHTS assay to identify small molecule agonists of the androgen receptor (AR) signaling pathway in the presence of an antagonist (AID 1259381); details: MDA-kb2 MMTV-luciferase, AR agonist + nilutamide, 16 h; series mostly up to 92.4 µM; also: nearly all actives have a fitted effect of over 15% in size; also: potency is read from the fitted curve at half-maximal effect
# Androgen receptor (Homo sapiens), sequence (P10275 whole entry, looked up): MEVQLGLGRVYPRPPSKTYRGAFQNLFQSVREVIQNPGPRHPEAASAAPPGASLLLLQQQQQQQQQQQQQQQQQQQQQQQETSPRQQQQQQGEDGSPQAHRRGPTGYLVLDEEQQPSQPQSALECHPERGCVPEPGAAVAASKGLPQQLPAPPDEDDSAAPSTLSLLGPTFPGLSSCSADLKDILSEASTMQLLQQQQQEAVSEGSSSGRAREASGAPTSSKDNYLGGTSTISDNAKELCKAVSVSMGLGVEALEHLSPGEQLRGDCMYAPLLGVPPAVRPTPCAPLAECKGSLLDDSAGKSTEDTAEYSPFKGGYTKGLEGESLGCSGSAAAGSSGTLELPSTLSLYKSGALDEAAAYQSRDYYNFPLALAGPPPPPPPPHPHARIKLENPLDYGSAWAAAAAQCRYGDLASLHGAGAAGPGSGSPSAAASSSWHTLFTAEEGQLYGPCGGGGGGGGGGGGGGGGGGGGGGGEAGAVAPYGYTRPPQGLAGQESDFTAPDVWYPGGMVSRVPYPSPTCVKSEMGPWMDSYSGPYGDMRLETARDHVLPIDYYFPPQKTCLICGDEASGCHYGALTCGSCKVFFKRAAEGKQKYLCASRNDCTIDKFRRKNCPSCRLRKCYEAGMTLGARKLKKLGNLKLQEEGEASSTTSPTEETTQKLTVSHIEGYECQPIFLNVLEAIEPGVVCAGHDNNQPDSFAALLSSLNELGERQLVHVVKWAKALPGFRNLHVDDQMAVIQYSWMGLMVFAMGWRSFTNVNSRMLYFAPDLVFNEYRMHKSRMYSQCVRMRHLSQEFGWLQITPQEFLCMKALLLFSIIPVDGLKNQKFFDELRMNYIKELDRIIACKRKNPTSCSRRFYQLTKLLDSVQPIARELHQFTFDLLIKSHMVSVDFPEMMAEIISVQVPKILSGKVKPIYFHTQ
# Summary of the method: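 Using human MDA-kb2 cells with an MMTV promoter–luciferase construct (AR and GR response elements), agonist activity is scored under 3.0uM nilutamide (final) co-treatment; 16hr incubation, 37C, luminescence readout via ONE-Glo.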
Compound,Potency [1],Potency [2],Potency [3],Potency [4],outcome [5],Potency [6],Potency [7],Potency [8],Potency [9],Potency [10]
CCOC(=O)[C@H](C)O,inactive,inactive,inactive,inactive,inactive,inactive,inactive,,,
O=[N+]([O-])c1ccc(O)c2ncccc12,0.944 µM (active),,,11.9 µM (active),inactive,0.531 µM (active),0.531 µM (active),inactive,inactive,
Cc1cccc(C)c1C,inactive,inactive,,inactive,inactive,inactive,inactive,inactive,inactive,
COc1ccc(OC)c(N=Nc2c(O)ccc3ccccc23)c1,30.6 µM (active),,,,inactive,inactive,inactive,inactive,61.1 µM (active),
Oc1cccc2c(O)cccc12,61.1 µM (active),61.1 µM (active),inactive,,inactive,48.6 µM (active),inactive,,,
Cc1c(Cl)c(=O)oc2cc(O)ccc12,inactive,inactive,,,,,,inactive,inactive,
CCCCCCCCOC(=O)c1cc(O)c(O)c(O)c1,68.6 µM (active),,inactive,,,30.6 µM (active),,inactive,inactive,
CC1=C(/C=C/C(C)=C/C=C/C(C)=C\C(=O)O)C(C)(C)CCC1,9.72 µM (active),inactive,inactive,inactive,inactive,inactive,,,,
CCCCC/C=C\C=C\C(=O)OCC,50.6 µM (active),,inactive,inactive,inactive,inactive,,inactive,inactive,
Cc1ccc(Cl)c(N)c1Cl,inactive,inactive,,inactive,,,,inactive,inactive,
c1ccc(-c2ccccc2-c2ccccc2)cc1,68.6 µM (active),,inactive,,,,,inactive,,
COc1cc([C@@H]2c3cc4c(cc3[C@@H](O[C@@H]3O[C@@H]5CO[C@@H](C)O[C@H]5[C@H](O)[C@H]3O)[C@H]3COC(=O)[C@H]23)OCO4)cc(OC)c1O,inactive,inactive,,inactive,inactive,24.1 µM (active),,inactive,inactive,
CCSCC,inactive,inactive,inactive,inactive,,,,,,
C=CC(=O)O[C@H]1C[C@@H]2CC[C@@]1(C)C2(C)C,inactive,inactive,inactive,inactive,inactive,inactive,,,,
c1ccc2cc3c4ccccc4c4ccccc4c3cc2c1,inactive,inactive,,inactive,inactive,inactive,inactive,inactive,inactive,
NC(=O)c1ccccc1Cl,inactive,inactive,inactive,inactive,inactive,inactive,,,,
c1ccc(-c2ccc(C(c3ccccc3)n3ccnc3)cc2)cc1 (stereo not drawn),29.8 µM (active),,inactive,inactive,,5.96 µM (active),9.44 µM (active),inactive,,
CC(=O)CC(N)=O,inactive,inactive,inactive,inactive,inactive,inactive,,,,
CCCCCN=C(N)N/N=C/c1c[nH]c2ccc(OC)cc12,16.8 µM (active),16.8 µM (active),,33.5 µM (active),,,,inactive,29.8 µM (active),
COc1c(Br)cc(Br)c(C)c1Br,inactive,inactive,,inactive,inactive,inactive,inactive,inactive,,
Nc1cc([N+](=O)[O-])cc(Cl)c1O,inactive,inactive,inactive,,inactive,inactive,inactive,,,

Compound,Potency [1],Potency [2],Potency [3],Potency [4],outcome [5],Potency [6],Potency [7],Potency [8],Potency [9],Potency [10]
O=C(Nc1ccc([N+](=O)[O-])cc1)Nc1ccc([N+](=O)[O-])cc1 (tested in a mixture with another compound),0.596 µM (active),,,inactive,inactive,,1.19 µM (active),inactive,inactive,
ClC(c1ccccc1)(c1ccccc1)c1ccccc1,inactive,inactive,,inactive,inactive,,inactive,,,
S=C1NC=NC2N=CNC12 (stereo not drawn),3.44 µM (active),,,inactive,inactive,,,inactive,inactive,
Nc1c(Br)cc([N+](=O)[O-])cc1Br,inactive,,inactive,,inactive,,inactive,,,
CCC(C)(C)c1ccc(CC(C)CN2C[C@@H](C)O[C@@H](C)C2)cc1 (stereo partly drawn),26.6 µM (active),inactive,inactive,,inactive,inactive,,inactive,,
C=C(C)C1CCC(C)CC1O (stereo not drawn),inactive,inactive,,inactive,inactive,,,inactive,inactive,
CN1CCN(CCCN2c3ccccc3Sc3ccc(C(F)(F)F)cc32)CC1,15 µM (active),21.1 µM (active),,,,,26.6 µM (active),inactive,26.6 µM (active),
Clc1nc(C(Cl)(Cl)Cl)c(Cl)c(Cl)c1Cl,8.63 µM (active),,inactive,,inactive,,,inactive,,
O=S(=O)(c1ccc(OCc2ccccc2)cc1)c1ccccc1O,,,inactive,,,48.6 µM (active),,inactive,,inactive
CCCCCCCCCC[N+](C)(CCCCCCCCCC)CCC[Si](OC)(OC)OC,,,inactive,inactive,inactive,inactive,,inactive,inactive,
Oc1ccc(Cl)cc1C1CCCC1,,inactive,inactive,inactive,inactive,,,inactive,inactive,
O=C1CCCCCCCCCCCCCC1,,inactive,inactive,inactive,inactive,inactive,inactive,inactive,,
O=C(Nc1ccccc1)c1cc(Cl)ccc1O,,inactive,inactive,15.4 µM (active),,24.3 µM (active),,inactive,inactive,
c1ccc(-c2nc3ccccc3[nH]2)cc1,,,inactive,inactive,inactive,,inactive,inactive,inactive,
O=C1CCC/C=C\CCCCCCCCCC1,,inactive,,inactive,inactive,48.6 µM (active),,inactive,inactive,
CCCC(=O)c1cc(O)c(O)cc1O,,inactive,inactive,,,,,,,inactive
CCCCCCCCCCCCCCCCC(C(=O)O)C(O)(CC(=O)O)C(=O)O (stereo not drawn),,inactive,inactive,inactive,inactive,inactive,inactive,inactive,inactive,inactive
CCCCCc1ccc(O)cc1,,,inactive,,inactive,,inactive,inactive,inactive,inactive
CN(C/C=C/c1ccccc1)Cc1cccc2ccccc12,,,inactive,,inactive,,inactive,inactive,,
CCN(CC)c1ccc(C=O)cc1,,inactive,inactive,inactive,inactive,,,inactive,,34.4 µM (active)
CC(C)(C)C1=CC(=O)C(C(C)(C)C)=CC1=O,,inactive,,inactive,inactive,inactive,inactive,inactive,inactive,inactive

Compound,Potency [1],Potency [2],Potency [3],Potency [4],outcome [5],Potency [6],Potency [7],Potency [8],Potency [9],Potency [10]
Nc1ccc(Oc2cccc(Oc3ccc(N)cc3)c2)cc1,,inactive,inactive,inactive,inactive,30.6 µM (active),,inactive,inactive,
CCOc1ccc([N+](=O)[O-])cc1,,inactive,24.7 µM (active),inactive,,27.7 µM (active),,,,
O=c1[nH]cccc1O,,,inactive,inactive,inactive,,,,,
c1ccc(C[P+](c2ccccc2)(c2ccccc2)c2ccccc2)cc1,,inactive,inactive,,inactive,inactive,inactive,inactive,,
CC(C)(C)c1ccc(OC2CCCCC2O)cc1 (stereo not drawn),,,inactive,,inactive,,inactive,inactive,inactive,inactive
Nc1ccc(Cl)c([N+](=O)[O-])c1,,,,,inactive,54.5 µM (active),,,,inactive
c1ccc2occc2c1,,,inactive,inactive,inactive,,,inactive,inactive,
C=Cc1ccc(O)c(OC)c1,,,inactive,,inactive,,,inactive,inactive,
C=CCc1cc(S(=O)(=O)c2ccc(O)c(CC=C)c2)ccc1O,,,inactive,,inactive,27.3 µM (active),,inactive,inactive,inactive
CC(C)=NNC(N)=S,,,inactive,inactive,,,21.7 µM (active),,,
CC(C)c1ccc2sc3ccccc3c(=O)c2c1,,inactive,1.37 µM (active),inactive,inactive,,inactive,inactive,54.5 µM (active),
NCc1cccc(C2CCN(C(=O)c3ccc(C#Cc4ccccc4F)o3)CC2)c1,,61.1 µM (active),inactive,,,68.6 µM (active),48.6 µM (active),,,inactive
CCCCCCCC/C=C\CCCCCCCC(=O)N(CCO)CCO,,inactive,inactive,inactive,inactive,43.1 µM (active),,inactive,inactive,
O=C1Cc2ccccc2C1,,,,,,,inactive,,,
CCOC(=O)C1=NN(c2ccc(Cl)cc2Cl)C(C)(C(=O)OCC)C1 (stereo not drawn),,inactive,inactive,,inactive,27.3 µM (active),inactive,inactive,,inactive
C1=CCCC1,,inactive,inactive,inactive,,,inactive,inactive,inactive,inactive
CCCCCCCC1CCC(=O)O1 (stereo not drawn),,,,,,,inactive,,,
Nc1ccc(N)c([N+](=O)[O-])c1,,,,30.6 µM (active),,,inactive,,,
COc1cccc(-c2ccc(/C=C\CN3CCCCCC3)cc2Cl)c1,,,inactive,inactive,inactive,,inactive,inactive,,
CC(C)(c1ccc(Oc2ccc(N)cc2)cc1)c1ccc(Oc2ccc(N)cc2)cc1,,,inactive,54.5 µM (active),inactive,27.3 µM (active),,inactive,,inactive
